Values joined by “and” are separate entries in the source; they are usually repeats but may differ in a detail not shown here. Equal values may be shown once. Out of some 5,500 compounds screened, about 2,000 (36%) were called active. Roughly 18% stayed inconclusive and do not appear here. Cut-off read from the data, not from the text of the source: active = normalized growth mostly below about 0.91 (no sharp cut-off); inconclusive = no clear call, values can overlap the other calls; inactive = mostly above about 0.92. The list shows a part of the results.
Assay: chemical genetic growth profiling, strain panel (AID 1159580);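 note: tested at 20 µM; growth read once vehicle control cultures reached saturation at 30 °C; 1 = growth at the plate median or of vehicle wells; lower values mean less growth of the strain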
Settings: S. cerevisiae deletion strains, growth OD

Measured: normalized growth

CCCCOc1ccc(C(=O)CCN2CCCCC2)cc1
0.415 (active) and 0.996 (inactive): locus YJL095W, strain BCK1, stronger effect = lower value
0.135 (active) and 0.992 (inactive): locus YHR030C, strain SLT2, stronger effect = lower value
active: locus YAL013W, strain DEP1, stronger effect = lower value 0.807 | locus YAL021C, strain ccr4, stronger effect = lower value 0.871 | locus YAL026C, strain drs2, stronger effect = lower value 0.107 | locus YBR009C, strain hhf1, stronger effect = lower value 0.879 | locus YBR231C, strain swc5, stronger effect = lower value 0.866 | locus YBR279W, strain paf1, stronger effect = lower value 0.931 | locus YCL029C, strain bik1, stronger effect = lower value 0.857 | locus YCL061C, strain MRC1, stronger effect = lower value 0.875 | locus YCL069W, strain vba3, stronger effect = lower value 0.139 | locus YDL035C, strain GPR1, stronger effect = lower value 0.772 | locus YDL074C, strain BRE1, stronger effect = lower value 0.5 | locus YDL134C, strain PPH21, stronger effect = lower value 0.137 | locus YDL192W, strain arf1, stronger effect = lower value 0.54 | locus YDR069C, strain doa4, stronger effect = lower value 0.898 | locus YDR137W, strain rgp1, stronger effect = lower value 0.769 | locus YDR162C, strain NBP2, stronger effect = lower value 0.44 | locus YDR195W, strain ref2 1.29 [resistant] | locus YDR318W, strain mcm21, stronger effect = lower value 0.0958 | locus YDR334W, strain swr1, stronger effect = lower value 0.851 | locus YDR335W, strain msn5, stronger effect = lower value 0.277 | locus YDR388W, stronger effect = lower value 0.53 | locus YDR392W, strain spt3, stronger effect = lower value 0.108 | locus YDR502C, strain sam2, stronger effect = lower value 0.657 | locus YEL003W, strain gim4, stronger effect = lower value 0.888 | locus YEL037C, strain rad23, stronger effect = lower value 0.853 | locus YEL061C, strain CIN8 (second series), stronger effect = lower value 0.446 | locus YEL061C, strain CIN8, stronger effect = lower value 0.675 | locus YER016W, strain bim1, stronger effect = lower value 0.9 | locus YER110C, stronger effect = lower value 0.275 | locus YER155C, strain BEM2 (second series), stronger effect = lower value 0.146 | locus YER155C, strain BEM2, stronger effect = lower value 0.258 | locus YER167W, strain BCK2, stronger effect = lower value 0.277 | locus YFR010W, strain ubp6, stronger effect = lower value 0.815 | locus YGL086W, strain mad1, stronger effect = lower value 0.157 | locus YGL173C, strain kem1, stronger effect = lower value 0.845 | locus YGL240W, strain doc1, stronger effect = lower value 0.85 | locus YGL248W, strain PDE1, stronger effect = lower value 0.0961 | locus YGL253W, strain hxk2, stronger effect = lower value 0.252 | locus YGR078C, strain PAC10, stronger effect = lower value 0.187 | locus YGR135W, strain pre9, stronger effect = lower value 0.42 | locus YGR229C, strain SMI1, stronger effect = lower value 0.428 | locus YGR252W, strain gcn5, stronger effect = lower value 0.402 | locus YHR013C, strain ard1, stronger effect = lower value 0.707 | locus YHR027C, strain rpn1, stronger effect = lower value 0.901 | locus YHR079C, strain IRE1 (second series), stronger effect = lower value 0.854 | locus YHR094C, strain hxt1, stronger effect = lower value 0.0833 | locus YHR129C, strain ARP1, stronger effect = lower value 0.413 | locus YHR142W, strain chs7, stronger effect = lower value 0.155 | locus YHR200W, strain rpn10, stronger effect = lower value 0.838 | locus YIL066C, strain RNR3, stronger effect = lower value 0.134 | locus YIL073C, strain SPO22, stronger effect = lower value 0.281 | locus YIR030C, strain dcg1, stronger effect = lower value 0.486 | locus YJL095W, strain BCK1 (second series), stronger effect = lower value 0.734 | locus YJL134W, strain LCB3, stronger effect = lower value 0.533 | locus YJL164C, strain tpk1, stronger effect = lower value 0.883 | locus YJL168C, strain set2, stronger effect = lower value 0.468 | locus YJL187C, strain SWE1 (second series), stronger effect = lower value 0.84 | locus YJR043C, strain POL32, stronger effect = lower value 0.636
inactive: locus YAL030W, strain snc1, stronger effect = lower value 0.977 | locus YBL061C, strain skt5, stronger effect = lower value 0.968 | locus YBR021W, strain FUR4, stronger effect = lower value 0.918 | locus YBR023C, strain chs3, stronger effect = lower value 0.95 | locus YBR171W, strain sec66, stronger effect = lower value 0.981 | locus YBR229C, strain ROT2, stronger effect = lower value 1 | locus YCL011C, strain gbp2, stronger effect = lower value 0.966 | locus YCL016C, strain dcc1, stronger effect = lower value 0.927 | locus YCR088W, strain abp1, stronger effect = lower value 0.94 | locus YDL005C, strain med2, stronger effect = lower value 0.994 | locus YDL040C, strain nat1, stronger effect = lower value 0.989 | locus YDL101C, strain DUN1, stronger effect = lower value 0.907 | locus YDL185W, strain tfp1, stronger effect = lower value 0.961 | locus YDR001C, strain nth1, stronger effect = lower value 0.992 | locus YDR101C, strain arx1, stronger effect = lower value 0.951 | locus YDR159W, strain sac3, stronger effect = lower value 0.913 | locus YDR297W, strain sur2, stronger effect = lower value 0.952 | locus YER015W, strain faa2, stronger effect = lower value 0.967 | locus YER111C, strain swi4, stronger effect = lower value 0.979 | locus YGL078C, strain dbp3, stronger effect = lower value 0.928 | locus YGL167C, strain pmr1, stronger effect = lower value 0.986 | locus YGL227W, strain vid30, stronger effect = lower value 0.997 | locus YHR079C, strain IRE1, stronger effect = lower value 1.04 | locus YIL125W, strain kgd1, stronger effect = lower value 0.957 | locus YJL092W, strain hpr5, stronger effect = lower value 0.918 | locus YJL115W, strain asf1, stronger effect = lower value 0.926 | locus YJL129C, strain trk1, stronger effect = lower value 0.899 | locus YJL154C, strain vps35, stronger effect = lower value 0.968 | locus YJL166W, strain qcr8, stronger effect = lower value 0.925 | locus YJL187C, strain SWE1, stronger effect = lower value 0.962

From PubChem BioAssay AID1159580 (chemical genetic matrix, 2015)
